Source: PubChem BioAssay
Shn3 inh set2: reduces Shn3 3'UTR luciferase signal in osteoblasts | Clone20 osteoblast Shn3 3'UTR firefly luciferase, 24 h | inhibition, % at 12.5 µM | 0.52% of 360,000 active | AID 588674;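 active = mean inhibition of at least 75% with every replicate also reaching 75%; inconclusive = mean inhibition at least 75% but some replicate below; inactive = mean inhibition below 75%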
Jurkat NFkB inh: lowers PMA/ionomycin-induced NF-kB signal in Jurkat cells | PMA/ionomycin-induced NF-kB luciferase reporter, luminescence | inhibition, % at 4 µM | 0.53% of 330,000 active; in the data active = inhibition above about 50%
697 NFkB inh: inhibitors of the PMA/ionomycin-induced NF-kB reporter in 697 B cells; 697 B-cell NF-kB luciferase reporter, 16 h; inhibition, % at 4 µM; AID 435022; 0.33% of 330,000 active; in the data active = inhibition above about 35%
Beta apoptosis: blocks beta cell apoptosis; INS-1E cytokine-induced death, ATP luminescence, 48 h; percent of positive-control rescue, neutral wells zero; protection from apoptosis, % (no concentration beside the values); 0.8% of 300,000 active; AID 435005;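 active = Every replicate reaches about 75%, or at least half do and their mean reaches it too, limit read from the data; inconclusive = At least half of replicates reach the limit but their mean does not; inactive = Under half of replicates reach the limit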;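 note: higher means more ATP so stronger rescue from cytokine killing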
Calb FLC: C. albicans growth modulation with fluconazole; C. albicans CaCi-2 (fluconazole-resistant clinical isolate) + fluconazole, Alamar Blue growth, 48 h; growth inhibition, % (concentration not given with the values); 0.57% of 300,000 active; AID 1979;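 active = growth inhibition above about 58% in most replicates, limit read from the data, passing the limit was not always enough; inconclusive = exactly half the replicates above a set limit; inactive = most replicates below a set limit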;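 note: all wells also contain fluconazole at 8 µg/ml as a sub-toxic cotreatment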
Large screens that a line does not name were inactive. Rows were chosen to be rich in hits. Some 2% of all compounds tested hit in one or more screens of this group.

Cc1ccc(C)c(C(=O)Cn2ncc(Cl)c(Cl)c2=O)c1	none
C=CC[C@H](CC(=O)N[C@H](CO)Cc1ccccc1)C(=O)N[C@H](COC(=O)[C@@H](CC=C)CC(=O)OC(C)(C)C)Cc1c[nH]c2ccccc12	none (no result: Calb FLC)
CC(C)CCOC(=O)C1C(c2ccccc2)C(C(=O)O)C1c1ccccc1 (configuration not stated)	Calb FLC 93
CCN(CC)S(=O)(=O)c1cc(C(=O)Nc2cc(C)on2)c(Cl)cc1Cl	none
Cc1ccc([N+](=O)[O-])cc1NC(=O)C1CCCC1	Calb FLC 96.2 (no result: Beta apoptosis)
CCCn1c(NC(=O)c2ccc(Cl)c(S(=O)(=O)N3CCCC3)c2)nc2ccccc21	Shn3 inh set2 91, Calb FLC inconclusive (no result: Beta apoptosis)
COc1cccc(/C=N/NC(=O)c2c(-c3ccccc3)noc2C)c1O	Shn3 inh set2 88, Beta apoptosis 87
O=C1c2cccnc2C(=O)N1CNc1ccc(Cl)cc1	Calb FLC 134
O=C1/C(=C\c2cccc(O)c2O)SC(=S)N1Cc1ccccc1	none
c1cc2c3c(cccc3c1)C(N1CCOCC1)=N2	none
Cc1c(OC(C)C(=O)NCCCn2ccnc2)ccc2c3c(c(=O)oc12)CCC3 (configuration not stated)	none
O=C(NCCCCl)C1CC(=O)N(CCc2ccc(F)cc2)C1 (configuration not stated)	none
O=C(CNc1cccc2ccccc12)N/N=C/c1ccc([N+](=O)[O-])o1	Beta apoptosis 118
COc1ccc(NC(=O)CN(C)C(=O)/C=C/c2ccc(S(=O)(=O)N3CCCCCC3)cc2)cc1	Beta apoptosis 75.1
O=C(OCc1cn([C@@H]2C[C@H](c3ccccc3)N(C(=O)C3CCCCC3)C[C@H]2O)nn1)c1ccccc1	none (no result: Jurkat NFkB inh, 697 NFkB inh, Beta apoptosis, Calb FLC)
COc1ccc(OC)c2[nH]c(C(=O)N/N=C/c3ccccc3O)cc12	Shn3 inh set2 93, Beta apoptosis 96, Calb FLC 90
COc1cc2c(cc1OC)C(c1ccc(N(C)C)cc1)NCC2 (configuration not stated)	none
CSc1ccc(OC2(C)CCN(Cc3ccc(OC(C)C)cc3)C2)cc1 (configuration not stated)	none (no result: Jurkat NFkB inh, 697 NFkB inh, Beta apoptosis, Calb FLC)
Cc1cc(Nc2cccc(Cl)c2)nc(NCc2ccccc2)n1	Shn3 inh set2 86.9, Beta apoptosis 106.8, Calb FLC inconclusive
c1ccc(CC2CCN(C3=Nc4cccc5cccc3c45)CC2)cc1	Calb FLC 86.5
CCOC(=O)c1nc(S(C)(=O)=O)ncc1N1CCOCC1	none (no result: Beta apoptosis)
Cc1[nH]nc(-c2ccc(O)c(C)c2O)c1-c1cnn(-c2ccccc2)c1	Calb FLC 106
Cc1nnc(NC(=O)c2nc(S(=O)(=O)Cc3ccccc3)ncc2Cl)s1	Shn3 inh set2 91.5 (no result: Beta apoptosis)
COc1ccc(N2CCN(C(=O)Nc3ccc(S(=O)(=O)N(C)C)cc3)CC2)cc1	none
CCOC(=O)C1CCN(c2cc3c(cc2NC(=O)c2cc(OC)ccc2Br)n(C)c(=O)n3C)CC1	none
O=C(COc1ccc2c3c(c(=O)oc2c1)CCC3)Nc1ccc(CN2CCOCC2)cc1	none
Cc1ccc(-n2nc3c([n+]2[O-])CCc2c-3no[n+]2[O-])cc1	Shn3 inh set2 90
c1ccc(-c2csc(CN3CCCCC3)n2)cc1	none (no result: Jurkat NFkB inh, 697 NFkB inh, Beta apoptosis, Calb FLC)
Cc1ccnc(S(=O)(=O)Cc2ccc([N+](=O)[O-])cc2)n1	none
C/C(=N\NC(=O)c1c(C)nc2ccccn12)c1ccc(O)cc1O	Beta apoptosis 87.9
CN1CCN(C(c2cccnc2)c2ccc3cccnc3c2O)CC1 (configuration not stated)	Calb FLC 89
C=CCc1cccc(/C=N/NC(=O)CNc2ccccc2OC)c1O	Calb FLC 93
COc1ccc(N=CC2=C(Nc3ccc(OC)cc3)c3c(C)nn(-c4ccccn4)c3CC2)cc1	Beta apoptosis 110 (no result: Shn3 inh set2, Calb FLC)
O=C(CCNC(=O)c1ccccc1)NCCc1ccc(Cl)cc1	none
Cc1ccc(CNc2ncnc3ccc(-c4ccc(CO)o4)cc23)o1	none (no result: Jurkat NFkB inh, 697 NFkB inh, Beta apoptosis, Calb FLC)
Cc1ccc(Cl)cc1N1CCN(C(=O)CSc2nnc3n2C(C)(C)Cc2ccccc2-3)CC1	Beta apoptosis 93.6
O=C1CCCN1CCCN=c1c([N+](=O)[O-])nn(-c2ccc(Cl)cc2)n1O	Calb FLC 85 (no result: Jurkat NFkB inh, 697 NFkB inh, Beta apoptosis)
CC(OC(=O)c1cccc(S(=O)(=O)N2CCCCCC2)c1)C(=O)Nc1ccc(S(N)(=O)=O)cc1 (configuration not stated)	none (no result: Beta apoptosis)
